# Test results reported in the supplement of paper PMC6279402.
# Counter-ions that a name gives are not always drawn. ± gives the standard deviation of the averaged measurements.
# Tested on: A549
# Assay: relative viability (normalised to negative control = 1, bortezomib = 0) (fraction); higher = less cytotoxic
# Details: inflammatory serum-free RHB-A with cytokines + LPS; 5 d + 24 h CellTiter-Blue; compound 300 nM; GSK126 pretreatment: none (vehicle)
row,SMILES,relative viability
1,Cc1ccc(C(=O)Nc2cccc(C(F)(F)F)c2)cc1Nc1nc(-c2cccnc2)nc2c1cnn2C,1.06 ± 0.15
2,O=c1ncn2nc(Sc3ccc(F)cc3F)ccc2c1-c1c(Cl)cccc1Cl,1.03 ± 0.16
3,C=CC(=O)Nc1cc2c(Nc3ccc(F)c(Cl)c3)ncnc2cc1OCCCN1CCOCC1 [CI-1033(Canertinib)],0.502 ± 0.028
4,Cc1ccc(NC(=O)c2ccc(CN3CCN(C)CC3)cc2)cc1Nc1nccc(-c2cccnc2)n1,1 ± 0.093
5,Cc1cc(Nc2cc(N3CCN(C)CC3)nc(/C=C/c3ccccc3)n2)n[nH]1,0.769 ± 0.04
6,NC(N)=NC(N)=NCCc1ccccc1 [Phenformin hydrochloride],0.966 ± 0.13
7,CCS(=O)(=O)c1cccc(-c2cc(C(=O)NC3CCN(C)CC3)c(C)c3[nH]c4ncc(C)cc4c23)c1,0.485 ± 0.031
8,COc1cc2ncnc(Nc3cccc(Br)c3)c2cc1OC,0.701 ± 0.086
9,Cc1ncc(-c2ccnc(Nc3ccc(S(C)(=O)=O)cc3)n2)n1C(C)C,0.69 ± 0.03
10,CC(=O)O[C@H]1C(=O)[C@@]2(C)[C@H]([C@H](OC(=O)c3ccccc3)[C@]3(O)C[C@H](OC(=O)[C@H](O)[C@@H](NC(=O)c4ccccc4)c4ccccc4)C(C)=C1C3(C)C)[C@]1(OC(C)=O)CO[C@@H]1C[C@@H]2O [Paclitaxel; Taxol],0.301 ± 0.048
11,CC(=O)O[C@@]12CO[C@@H]1C[C@H](O)[C@@]1(C)C(=O)[C@H](O)C3=C(C)[C@@H](OC(=O)[C@H](O)[C@@H](NC(=O)OC(C)(C)C)c4ccccc4)C[C@@](O)([C@@H](OC(=O)c4ccccc4)[C@H]21)C3(C)C [Docetaxel],0.429 ± 0.011
12,CN(c1ncccc1CNc1nc(Nc2ccc3c(c2)CC(=O)N3)ncc1C(F)(F)F)S(C)(=O)=O,0.891 ± 0.13
13,COc1cc(N2CCC(N3CCN(C)CC3)CC2)ccc1Nc1ncc(Cl)c(Nc2ccccc2S(=O)(=O)C(C)C)n1,0.259 ± 0.028
14,Cc1c2oc3c(C)ccc(C(=O)N[C@@H]4C(=O)N[C@H](C(C)C)C(=O)N5CCC[C@H]5C(=O)N(C)CC(=O)N(C)[C@@H](C(C)C)C(=O)O[C@@H]4C)c3nc-2c(C(=O)N[C@@H]2C(=O)N[C@H](C(C)C)C(=O)N3CCC[C@H]3C(=O)N(C)CC(=O)N(C)[C@@H](C(C)C)C(=O)O[C@@H]2C)c(N)c1=O [Dactinomycin],0.00607 ± 0.0081
15,C=CC(=O)Nc1cccc(Oc2nc(Nc3ccc(N4CCN(C)CC4)cc3)ncc2Cl)c1,0.0677 ± 0.014
16,CC[C@H](Nc1ncnc2nc[nH]c12)c1nc2cccc(F)c2c(=O)n1-c1ccccc1,0.852 ± 0.035
17,COc1cc(Nc2ncc3c(n2)-c2ccc(Cl)cc2C(c2c(F)cccc2OC)=NC3)ccc1C(=O)O,0.381 ± 0.048
18,O=P(O)(O)C(O)(Cn1ccnc1)P(=O)(O)O [Zoledronic acid; Zolendronic acid],1.08 ± 0.051
19,COc1cc([C@@H]2c3cc4c(cc3[C@@H](O[C@@H]3O[C@@H]5CO[C@@H](C)O[C@H]5[C@H](O)[C@H]3O)[C@H]3COC(=O)[C@H]23)OCO4)cc(OC)c1O [Etoposide],0.845 ± 0.047

row,SMILES,relative viability
1,CO[C@H]1C[C@@H]2CC[C@@H](C)[C@@](O)(O2)C(=O)C(=O)N2CCCC[C@H]2C(=O)O[C@H]([C@H](C)C[C@@H]2CC[C@@H](OC(=O)C(C)(CO)CO)[C@H](OC)C2)CC(=O)[C@H](C)/C=C(\C)[C@@H](O)[C@@H](OC)C(=O)[C@H](C)C[C@H](C)/C=C/C=C/C=C/1C [CCI-779; Temsirolimus],0.531 ± 0.028
2,CCN(CCO)CCCOc1ccc2c(Nc3cc(CC(=O)Nc4cccc(F)c4)[nH]n3)ncnc2c1 [AZD1152-HQPA(Barasertib)],0.696 ± 0.037
3,CNC(=O)CN1CCC(Oc2cc3c(Nc4cccc(Cl)c4F)ncnc3cc2OC)CC1,0.375 ± 0.024
4,Oc1cccc(-c2nc(N3CCOCC3)c3oc4ncccc4c3n2)c1,0.127 ± 0.025
5,Cn1cnc(-c2cc3nccc(Oc4ccc(NC(=S)NC(=O)Cc5ccccc5)cc4F)c3s2)c1,0.945 ± 0.065
6,COc1c2occc2cc2ccc(=O)oc12 [Methoxsalen],0.906 ± 0.057
7,CN(N=O)C(=O)N[C@@H]1[C@@H](O)[C@H](O)[C@@H](CO)O[C@@H]1O [Streptozocin],1.08 ± 0.088
8,O=C(Nc1c[nH]nc1-c1nc2ccc(CN3CCOCC3)cc2[nH]1)NC1CC1,0.279 ± 0.077
9,C/C(=C\c1csc(C)n1)[C@@H]1C[C@@H]2O[C@]2(C)CCC[C@H](C)[C@H](O)[C@@H](C)C(=O)C(C)(C)[C@@H](O)CC(=O)N1 [Ixabepilone],0.288 ± 0.043
10,CCCS(=O)(=O)Nc1ccc(F)c(C(=O)c2c[nH]c3ncc(Cl)cc23)c1F,1.02 ± 0.074
11,CCCNC(=O)Nc1ccc(Oc2ncnc3cc(OC)c(OC)cc23)cc1Cl,0.895 ± 0.087
12,Nc1nc(Cl)nc2c1ncn2[C@H]1C[C@H](O)[C@@H](CO)O1 [Cladribine],0.305 ± 0.075
13,O=c1cc(N2CCOCC2)oc2c(-c3cccc4c3sc3ccccc34)cccc12,0.919 ± 0.072
14,S=c1[nH]cnc2nc[nH]c12 [Mercaptopurine],0.984 ± 0.011
15,Cc1[nH]nc2ccc(-c3cncc(OC[C@@H](N)Cc4ccccc4)c3)cc12,0.273 ± 0.056
16,CC(=O)Nc1nc(C)c(-c2ccc(Cl)c(S(=O)(=O)NCCO)c2)s1,0.712 ± 0.052
17,CNC(=O)c1cc(Oc2ccc(NC(=O)Nc3ccc(Cl)c(C(F)(F)F)c3)c(F)c2)ccn1 [Regorafenib; BAY 73-4506(Regorafenib)],0.913 ± 0.014
18,C=CC(=O)Nc1cccc(Sc2nc(Nc3ccc(N4CCN(C)CC4)cc3)ncc2Cl)c1,0.477 ± 0.083
